Consider nine molecules from PubChem BioAssay (NCI).

A short description of experiment [1]: NCI Yeast Anticancer Drug Screen. Data for the rad50 strain (AID 155).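 Further: 0% = growth of vehicle-only cultures of the same strain.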 Conditions: S. cerevisiae rad50 strain growth inhibition, active compounds read high. In short, it runs like this:
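Growth of the mutant yeast was measured after compound exposure and referenced to vehicle-treated cultures.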

Experiment [2] in a line: NCI Yeast Anticancer Drug Screen. Data for the mec2-1 strain (AID 157). Conditions: S. cerevisiae mec2-1 strain, active compounds read high. The gist of the method:
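Strain: mec2-1 (DNA repair/cell cycle alteration). Compound exposure, then growth measured; inhibition expressed relative to vehicle.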

Experiment [3] is described as follows: NCI Yeast Anticancer Drug Screen. Data for the sgs1 mgt1 strain (AID 161).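 Further: 0% = growth of cultures given vehicle only.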 Conditions: S. cerevisiae sgs1 mgt1 strain, active compounds read high. The gist of the method: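 Test agents were incubated with a DNA-repair-mutant yeast strain. Growth was then read and compared against vehicle-treated controls.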
The nature of experiment [4]: NCI Yeast Anticancer Drug Screen. Data for the cln2 rad14 strain (AID 165).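 Further: 0% = growth equal to vehicle treated cultures.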 Conditions: S. cerevisiae cln2 rad14 strain, active compounds read high. In short, it runs like this:
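Compounds are applied to the cln2 rad14 yeast strain, and growth is then compared with that of vehicle-treated cultures to give inhibition.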

The nature of experiment [5]: NCI Yeast Anticancer Drug Screen. Data for the bub3 strain (AID 167). Conditions: S. cerevisiae bub3 mutant strain, active compounds read high. In short, it runs like this: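 Whole-cell yeast assay. The mutant strain was incubated with compounds, and growth inhibition was determined by comparison with vehicle-treated cells.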
The nature of experiment [6]: NCI Yeast Anticancer Drug Screen. Data for the mlh1 rad18 strain (AID 175). Conditions: S. cerevisiae mlh1 rad18 strain growth inhibition, active compounds read high. The gist of the method: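 Read-out is yeast growth inhibition, calculated against vehicle-only controls. The compound was applied to a strain engineered with DNA damage repair alterations.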
The mark [7] stands for this setting: at 5.0 µM (retest, dose inferred, filed as 0.5).
Where [8] appears, read: at 50.0 µM (retest, dose inferred, filed as 5.0).

This is part of a sample that, as a whole, favours compounds with a hit. Of some 79,000 tested, about 15% had one in any assay. Values without a mark were called inactive. The source made the active and inactive calls. No stated cut-off is given here; in the data, active means growth inhibition above about 70%; inactive means the rest.

Turning to `Cc1cc(C(O)(C(F)(F)F)C(F)(F)F)c(I)c(C(O)(C(F)(F)F)C(F)(F)F)c1`, the growth inhibition in experiment [1] (setting [7]) was 100% (active); in experiment [1] (setting [8]) it was 100% (active); in experiment [1] (at 50.0 µM), 97.3% (active); in experiment [2] (setting [7]), 99% (active); in experiment [2] (setting [8]), 100% (active); in experiment [2] (at 50.0 µM) it was 99.2% (active). Moreover, the growth inhibition in experiment [3] (setting [7]) is 99% (active); in experiment [3] (setting [8]) it was 100% (active); in experiment [3] (at 50.0 µM), 99.2% (active); in experiment [4] (setting [7]) it was 98% (active); in experiment [4] (setting [8]) it was 99% (active); in experiment [4] (at 50.0 µM), 89.8% (active). For the same molecule, the growth inhibition in experiment [5] (setting [7]) is 99% (active); in experiment [5] (setting [8]), 99% (active); in experiment [5] (at 50.0 µM) it was 98.7% (active); in experiment [6] (setting [7]), 99% (active); in experiment [6] (setting [8]) it was 99% (active); in experiment [6] (at 50.0 µM) it was 98.5% (active).

As to `C=C1CCC[C@@H]2[C@@](C)(CC3=CC(=O)C=CC3=O)C(C)CC[C@]12C` (some centres not stated), the growth inhibition is 39% in experiment [1] (setting [7]); 96% (active) in experiment [1] (setting [8]); 98.5% (active) in experiment [1] (at 50.0 µM); 43% in experiment [2] (setting [7]); 96% (active) in experiment [2] (setting [8]); 88.7% (active) in experiment [2] (at 50.0 µM). Besides, the growth inhibition is 54% in experiment [3] (setting [7]); 97% (active) in experiment [3] (setting [8]); 98.7% (active) in experiment [3] (at 50.0 µM); 7% in experiment [4] (setting [7]); 93% (active) in experiment [4] (setting [8]); 95.2% (active) in experiment [4] (at 50.0 µM). Further, the growth inhibition was 27% in experiment [5] (setting [7]); 96% (active) in experiment [5] (setting [8]); 98.6% (active) in experiment [5] (at 50.0 µM); 55% in experiment [6] (setting [7]); 95% (active) in experiment [6] (setting [8]); 98.5% (active) in experiment [6] (at 50.0 µM).

As to `c1cc[c]([Sn]([O]c2cccc3cccnc23)([c]2ccccc2)[c]2ccccc2)cc1`, the growth inhibition in experiment [1] (setting [7]) was 99% (active); in experiment [1] (setting [8]), 21%; in experiment [1] (at 50.0 µM), 89.5% (active); in experiment [2] (setting [7]), 100% (active); in experiment [2] (setting [8]) it was 10%; in experiment [2] (at 50.0 µM), 92.2% (active). Further, the growth inhibition is 100% (active) in experiment [3] (setting [7]); 30% in experiment [3] (setting [8]); 89.6% (active) in experiment [3] (at 50.0 µM); 99% (active) in experiment [4] (setting [7]); 11% in experiment [4] (setting [8]); 85.8% (active) in experiment [4] (at 50.0 µM). Besides, the growth inhibition in experiment [5] (setting [7]) was 99% (active); in experiment [5] (setting [8]), 63%; in experiment [5] (at 50.0 µM), 90.8% (active); in experiment [6] (setting [7]), 100% (active); in experiment [6] (setting [8]), 14%; in experiment [6] (at 50.0 µM), 93% (active).

On to `O=Cc1ccc(-c2nccc3c2[nH]c2ccccc23)o1`, for which the growth inhibition is 23% in experiment [1] (setting [7]); 35% in experiment [1] (setting [8]); 78.2% (active) in experiment [1] (at 50.0 µM); 15% in experiment [2] (setting [7]); 17% in experiment [2] (setting [8]); 26.9% in experiment [2] (at 50.0 µM). Besides, the growth inhibition in experiment [3] (setting [7]) was 17%; in experiment [3] (setting [8]), 20%; in experiment [3] (at 50.0 µM), 19.1%; in experiment [4] (setting [7]), 12%; in experiment [4] (setting [8]), 16%; in experiment [4] (at 50.0 µM), 16.1%. Also, the growth inhibition in experiment [5] (setting [7]) was 24%; in experiment [5] (setting [8]), 14%; in experiment [5] (at 50.0 µM), 8.9%; in experiment [6] (setting [7]), 21%; in experiment [6] (setting [8]) it was 25%; in experiment [6] (at 50.0 µM), -1.45%.

Take `C/C(=N/NC(=S)Nc1cccc(C)c1)c1ccccn1`: the growth inhibition in experiment [1] (setting [7]) is 62%; in experiment [1] (setting [8]), 99% (active); in experiment [1] (at 50.0 µM), 80.2% (active); in experiment [2] (setting [7]), 91% (active); in experiment [2] (setting [8]), 99% (active); in experiment [2] (at 50.0 µM), 85.9% (active). Further, the growth inhibition in experiment [3] (setting [7]) is 75% (active); in experiment [3] (setting [8]), 99% (active); in experiment [3] (at 50.0 µM), 88.3% (active); in experiment [4] (setting [7]) it was 94% (active); in experiment [4] (setting [8]), 99% (active); in experiment [4] (at 50.0 µM), 88.9% (active). For the same molecule, the growth inhibition in experiment [5] (setting [7]) is 96% (active); in experiment [5] (setting [8]) it was 99% (active); in experiment [5] (at 50.0 µM), 90.3% (active); in experiment [6] (setting [7]) it was 68%; in experiment [6] (setting [8]), 99% (active); in experiment [6] (at 50.0 µM), 91% (active).

In the case of `N#Cc1ccccc1[N+](=O)[O-]`, the growth inhibition is 16% in experiment [1] (setting [7]); 95% (active) in experiment [1] (setting [8]); 67.5% in experiment [1] (at 50.0 µM); 1% in experiment [2] (setting [7]); 58% in experiment [2] (setting [8]); 20.4% in experiment [2] (at 50.0 µM). Besides, the growth inhibition was 3% in experiment [3] (setting [7]); 63% in experiment [3] (setting [8]); 59.8% in experiment [3] (at 50.0 µM); -1% in experiment [4] (setting [7]); 25% in experiment [4] (setting [8]); 0.35% in experiment [4] (at 50.0 µM). The growth inhibition was -3% in experiment [5] (setting [7]); 54% in experiment [5] (setting [8]); 61.4% in experiment [5] (at 50.0 µM); 4% in experiment [6] (setting [7]); 93% (active) in experiment [6] (setting [8]); 79.5% (active) in experiment [6] (at 50.0 µM).

As for `C1=C([P+](c2ccccc2)(c2ccccc2)c2ccccc2)CCCC1`, the growth inhibition was 22% in experiment [1] (setting [7]); 93% (active) in experiment [1] (setting [8]); 89.8% (active) in experiment [1] (at 50.0 µM); -2% in experiment [2] (setting [7]); 91% (active) in experiment [2] (setting [8]); 92.2% (active) in experiment [2] (at 50.0 µM). The growth inhibition was 13% in experiment [3] (setting [7]); 84% (active) in experiment [3] (setting [8]); 88.5% (active) in experiment [3] (at 50.0 µM); 24% in experiment [4] (setting [7]); 90% (active) in experiment [4] (setting [8]); 86.5% (active) in experiment [4] (at 50.0 µM). For the same molecule, the growth inhibition in experiment [5] (setting [7]) is -8%; in experiment [5] (setting [8]), 92% (active); in experiment [5] (at 50.0 µM) it was 87.5% (active); in experiment [6] (setting [7]), 14%; in experiment [6] (setting [8]) it was 91% (active); in experiment [6] (at 50.0 µM) it was 91.9% (active).

On to `Clc1ccc(C2SCc3nc4ccccc4n32)c(Cl)c1` (configuration not stated), for which the growth inhibition was -7% in experiment [1] (setting [7]); 96% (active) in experiment [1] (setting [8]); 99% (active) in experiment [1] (at 50.0 µM); -6% in experiment [2] (setting [7]); 97% (active) in experiment [2] (setting [8]); 99.1% (active) in experiment [2] (at 50.0 µM). The growth inhibition was 4% in experiment [3] (setting [7]); 95% (active) in experiment [3] (setting [8]); 99.2% (active) in experiment [3] (at 50.0 µM); -17% in experiment [4] (setting [7]); 98% (active) in experiment [4] (setting [8]); 97.9% (active) in experiment [4] (at 50.0 µM). Moreover, the growth inhibition in experiment [5] (setting [7]) is 9%; in experiment [5] (setting [8]) it was 96% (active); in experiment [5] (at 50.0 µM) it was 98.7% (active); in experiment [6] (setting [7]) it was -10%; in experiment [6] (setting [8]), 94% (active); in experiment [6] (at 50.0 µM) it was 71.9% (active).

For `C[N+](C)(CCO)Cc1ccccc1`, the growth inhibition in experiment [1] (setting [7]) is -4%; in experiment [1] (setting [8]), 10%; in experiment [1] (at 50.0 µM) it was -19.4%; in experiment [2] (setting [7]), 1%; in experiment [2] (setting [8]), 0%; in experiment [2] (at 50.0 µM), 1.6%. Moreover, the growth inhibition in experiment [3] (setting [7]) was -5%; in experiment [3] (setting [8]), -37%; in experiment [3] (at 50.0 µM) it was 11.2%; in experiment [4] (setting [7]), -1%; in experiment [4] (setting [8]), 2%; in experiment [4] (at 50.0 µM) it was -30.6%. In addition, the growth inhibition in experiment [5] (setting [7]) was 8%; in experiment [5] (setting [8]) it was 39%; in experiment [5] (at 50.0 µM), 74.2% (active); in experiment [6] (setting [7]) it was -4%; in experiment [6] (setting [8]), 6%; in experiment [6] (at 50.0 µM), 34%.
